Assay results from PubChem BioAssay AID743279 (National Center for Advancing Translational Sciences (NCATS), 2014).
The campaign covered roughly 360,000 compounds. About 17,000 (4.7%) were called active. Another 5% or so got no clear call; they are omitted. Rule as the data show it: active = activity change below about -50%; inconclusive = mostly about -30% to -49%; inactive = weaker than that. The list comes from a sample in which actives are over-represented; it also holds similar structures and randomly drawn compounds.

Assay: qHTS for Inhibitors of Inflammasome Signaling: IL-1-beta AlphaLISA Primary Screen
Conditions: THP-1 LPS/ATP IL-1B secretion, 16 h; at 57.5 µM, stronger effect = lower value
Procedure, shortened: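 Secreted IL-1B measured by AlphaLISA bead assay after 16 h compound exposure of THP-1 cells; compounds (final up to 57.5 uM) added 1 h before LPS (250 ng/mL) and ATP (1.25 mM) stimulation; lower signal means less secretion.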
% is scaled to controls: 0 for no effect and ±100 for the full control effect.

| SMILES | activity change |
| --- | --- |
| COc1cc(C(=O)NCc2nnc(SCC(=O)c3ccc(Cl)cc3)o2)cc(OC)c1OC | 9.13% (inactive) |
| CCOc1ccc(NC(=O)c2nc(SCC)ncc2Cl)cc1 | -0.255% (inactive) |
| C=CCn1c(SCC(=O)c2ccc(Br)cc2)nnc1C(C)NC(=O)Cc1ccc(OC)cc1 (centres undefined) | 18.8% (inactive) |
| O=C(CC(O)(C(F)(F)F)C(F)(F)F)Nc1ccc(Cl)c(Cl)c1 | -71.8% (active) |
| CC(NC(=O)CCC(=O)N1CCN(S(=O)(=O)c2ccc(Cl)cc2)CC1)c1ccccc1 (centres undefined) | 45.7% (inactive) |
| CCOC(=O)c1c(NC(=S)SC)sc(C(=O)N2CCc3ccccc3C2)c1C | 1.46% (inactive) |
| CN1CCN(c2ccc(NC(=O)c3ccc4c(c3)OCCO4)cc2Cl)CC1 | -72.6% (active) |
| COc1ccccc1-c1nnc(-c2ccc(F)cc2)o1 | 6.31% (inactive) |
| O=C(Nc1ccc(OCCO)cc1)c1csc([C@H]2C[C@H](O)[C@@H](CO)O2)n1 | 4.57% (inactive) |
| CC1(C)OC(=O)C2=C(C[C@@H](C3CCCCC3)O[C@@H]2c2ccc(Cl)cc2)O1 | 0% (inactive) |
| COc1ccc(CC(=O)NC(C)c2ccc(Cl)c(Cl)c2)cc1S(=O)(=O)N1CCOCC1 (centres undefined) | -9.07% (inactive) |
| CC(NC(=O)COC(=O)Cn1cc(C(F)(F)F)ccc1=O)c1ccccc1 (centres undefined) | -0.662% (inactive) |
| CCOC(=O)C1=C(COC(=O)[C@H](C)NS(=O)(=O)c2ccccc2F)NC(=O)NC1C (some centres undefined) | -51.3% (active) |
| O=C(/C=C/c1cccc(C(F)(F)F)c1)N1CCN(c2ccccn2)CC1 | -95.2% (active) |
| CCOC(=O)C(Cc1ccc(N)cc1)N1C(=O)c2ccccc2C1=O (centres undefined) | 12.1% (inactive) |
| Cc1cc(C)nc(SCc2ccccc2C#N)n1 | -12.7% (inactive) |
| CCN(CC)C(=O)C1=C(C)N(Cc2ccc(F)cc2)C(=O)C(CC(=O)NC2CCCC2)C1 (centres undefined) | 3.15% (inactive) |
| O=C(Nc1ccncc1)c1ccc(Cl)c([N+](=O)[O-])c1 | -64.8% (active) |
| COc1cccc(CC2(CO)CCCN(Cc3ccc(OC(F)F)cc3)C2)c1 (centres undefined) | -9.05% (inactive) |
| Cc1cc2c(cc1C)N(Cc1ccccc1)C1=NCCCN12 | -58.1% (active) |

| SMILES | activity change |
| --- | --- |
| N=C1c2ccccc2-c2ccccc21 | 3.3% (inactive) |
| Cc1ccc(S(=O)(=O)C2C(=O)NC3(C)CC2c2ccccc2O3)cc1 (centres undefined) | 12.4% (inactive) |
| Cc1ccc(-n2cnc3ncnc(-c4ccccc4)c32)cc1 | -9.14% (inactive) |
| CC1CCCN(C(=O)Cn2c(=O)oc3cc(S(=O)(=O)N4CCCCC4C)ccc32)C1 (centres undefined) | 11.7% (inactive) |
| COc1ccc(C(CNC(=O)c2cccc(S(=O)(=O)Nc3ccc(Br)cc3)c2)N(C)C)cc1 (centres undefined) | -12.1% (inactive) |
| CCc1cc(C(=O)N(CC)CC(=O)Nc2c(F)cccc2F)sc1C | -0.176% (inactive) |
| COc1cc(C2C(C#N)=C(N)Oc3n[nH]c(-c4ccccn4)c32)cc(OC)c1OC (centres undefined) | 1.38% (inactive) |
| COc1ccc(C(=O)ON=C2c3ccccc3-c3ccccc32)cc1OC | 0% (inactive) |
| O=C(CN1CCN(Cc2ccccc2)CC1)Nc1ccc(F)c(F)c1 | -7.81% (inactive) |
| COC(=O)c1ccc2nc(C3CCCCC3)c(Cc3cccc(F)c3)n2c1 | 20.9% (inactive) |
| CCN(CC(=O)Nc1c(F)cccc1F)C(=O)c1ccc(S(=O)(=O)N2CCCCC2)cc1 | -1.87% (inactive) |
| Cc1ccc(S(=O)(=O)NN=C2CC(C)(C)CC(=O)C2(C)C)cc1 | 0.854% (inactive) |
| Brc1ccc2nc(-c3ccccc3)c(Cc3ccccc3)n2c1 | 28.2% (inactive) |
| O=S1(=O)CCC(NC(=S)SCc2ccccc2Br)C1 (centres undefined) | -69% (active) |
| O=C(Nc1ccc(N2CCCCC2)cc1)c1cc(S(=O)(=O)N2CCOCC2)ccc1F | -27.8% (inactive) |
| Cc1ccc(O)c(-c2cc(C(=O)Nc3c(C)n(C)n(-c4ccccc4)c3=O)[nH]n2)c1 | 0% (inactive) |
| CC(Nc1nc(N2CCN(CCO)CC2)nc2ccccc12)c1ccccc1 (centres undefined) | -90.7% (active) |
| OC(c1ccccc1)c1nc(/C=C/c2ccc(C(F)(F)F)cc2)cs1 (centres undefined) | 15.3% (inactive) |
| COc1ccccc1-n1nnnc1SCC(=O)NC(=O)Cc1ccccc1 | 4.79% (inactive) |
| COc1ccc(/C=N/Nc2cc(N3CCOCC3)nc(C)n2)c(OC)c1 | -8.96% (inactive) |

| SMILES | activity change |
| --- | --- |
| O=C(CN1C(=O)NC2(CCCCCCC2)C1=O)NCc1ccc(F)cc1 | -15.9% (inactive) |
| Cc1nc2ccccn2c(=O)c1NC(=O)c1ccc(Br)o1 | 9.2% (inactive) |
| O=C(NC(=S)Nc1ccc(Cl)cc1Cl)C1CC1 | 19.2% (inactive) |
| O=C(Nc1ccc(F)cc1)c1ccc(S(=O)(=O)NCc2cccnc2)cc1 | -4.04% (inactive) |
| O=C(Nc1cccc(S(=O)(=O)Nc2ccc(Cl)cc2)c1)c1ccc2c(c1)OCCO2 | -81.3% (active) |
| CCNC(=S)NNC(=O)C1CCN(Cc2ccccc2)CC1 | -12.8% (inactive) |
| Clc1ccc(-c2cccc3nccn23)cc1 | 34.4% (inactive) |
| CCCCCOc1ccc(CSC2=NCCN2)cc1[N+](=O)[O-] | -93.2% (active) |
| CC(=O)Nc1ccccc1C(=O)C(=O)Nc1ccc(F)cc1 | 6.97% (inactive) |
| C[C@H]1Cn2cnc(C(=O)N[C@@H](Cc3c[nH]c4ccccc34)C(=O)OC(C)(C)C)c2C(=O)N1 | 33.4% (inactive) |
| CC(NCc1ccccc1OC1CCCC1)c1ccccc1 (centres undefined) | -82.2% (active) |
| CN(CC(=O)Nc1ccc(Cl)cc1)C(=O)c1ccc(COc2ccccc2)cc1 | 5.98% (inactive) |
| O=C(CSCc1ccc(Br)cc1)Nc1ccc(S(=O)(=O)N2CCCCCC2)cc1 | 23.8% (inactive) |
| COc1cccc(C(=O)NNC(=O)/C=C/c2ccccc2)c1 | 12.5% (inactive) |
| COC(=O)c1ccc(NCC(=O)c2ccccc2)cc1 | -20.4% (inactive) |
| CCN(CC)CCNC(=O)C1c2ccccc2C(=O)N(C)C1c1cn(C)c2ccccc12 (centres undefined) | 6.05% (inactive) |
| CC(=O)c1cccc(-c2ccc(CN3C(CC(C)C)C(=O)N(Cc4cn(CC5CCCCC5)nn4)CCS3(=O)=O)cc2)c1 (centres undefined) | -9.9% (inactive) |
| CSc1ccccc1NC(=O)CN(C)CC(=O)Nc1cccc(Br)c1 | -74.1% (active) |
| COc1ccc(OC)c(C(=O)NC(CC(N)=O)c2ccc(N3CCC(N4CCCCC4)CC3)c([N+](=O)[O-])c2)c1 (centres undefined) | 13.4% (inactive) |
